M1 ag – M1 muscarinic receptor agonists, primary screen, CHO-M1 cells, Fluo-4 calcium, agonist mode; Fluo-4 calcium fluorescence; active compounds read high; B-score at 10 µM; actives 3% (n = 64,000); AID 626, 2007;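 active = fluorescence rise, raw or as B-score row- and column-corrected plate score, outside the 99.7% band of its plate's samples, either direction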
D1 allo mod – D1 CRE-luciferase signal change, two-sided – cell-based, HEK293 D1, dopamine EC30, D1 allosteric modulator project, primary screen; dopamine EC30 potentiation; actives deviate in either direction; actives 5.9% (n = 58,000); AID 641, 2007; B-score at 10 µM; D(1A) dopamine receptor (Homo sapiens), P21728;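 active = luminescence count or its row- and column-corrected plate score outside the 99.7% band of the plate's sample wells, on either side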
Target sequence (P21728 whole entry, looked up): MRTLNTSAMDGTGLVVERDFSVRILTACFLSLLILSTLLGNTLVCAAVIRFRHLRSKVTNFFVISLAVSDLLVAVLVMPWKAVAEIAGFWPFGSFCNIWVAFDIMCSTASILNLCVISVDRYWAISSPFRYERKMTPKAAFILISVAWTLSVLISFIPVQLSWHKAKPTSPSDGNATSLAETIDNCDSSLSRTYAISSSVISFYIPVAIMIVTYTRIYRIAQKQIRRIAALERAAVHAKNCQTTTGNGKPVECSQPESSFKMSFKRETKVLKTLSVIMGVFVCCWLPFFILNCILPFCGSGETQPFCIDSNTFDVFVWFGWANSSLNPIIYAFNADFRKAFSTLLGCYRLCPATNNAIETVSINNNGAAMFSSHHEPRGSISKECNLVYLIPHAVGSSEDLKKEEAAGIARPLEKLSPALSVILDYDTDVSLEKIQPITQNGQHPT
Htt clearance – clearance of mutant huntingtin inclusions, primary screen, imaging, HeLa Exon1htt(103Q)mCFP, confocal imaging; aggregate imaging; zero = plate's median compound well; inhibition, % at 1.5 µM; actives 0.42% (n = 47,000); AID 853, 2007;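 active = inhibition of aggregate fluorescence above about 70%, also judged a hit by eye on the cell image, limit read from the data, passing the limit was not always enough; inconclusive = no rule stated for this call; inactive = not judged a hit on image review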;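 note: cells exposed to compound for three days before fixation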
WNV protease inh – inhibitors of WNV NS2B-NS3 protease, primary screen, biochemical, fluorogenic substrate. AID 577, 2007. z-score (test concentration not listed). actives 0.18% (n = 65,000). fluorogenic substrate Ex360/Em465; active compounds read low; in the data active = z-score below about -3
M1 antagonist – antagonists of rat M1 muscarinic receptor; CHO-M1 cells, Fluo-4 calcium, ACh EC80 antagonist mode; active compounds read low; B-score at 10 µM; actives 3.4% (n = 64,000);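 active = calcium fluorescence response, raw or row-and-column corrected B-score, differing from the plate sample mean either way at a set confidence level, mostly lower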
Starred values were filed as active, the others as inactive; ? = inconclusive; nt = no result shown. In the library only some 8.9% were active in any assay of this set; here they are far more common.

SMILES | M1 ag | D1 allo mod | Htt clearance | WNV protease inh | M1 antagonist
O=C(CSc1ncn[nH]1)OCN1C(=O)c2ccccc2C1=O | -0.4 | 0.0491 | -24.0 | -0.4 | 0.682
CC(C)OC(=O)c1nn2c(C(F)(F)F)cc(-c3ccc(Br)o3)nc2c1Br | 9.75* | nt | nt | 0.17 | -0.0099
CCC1S/C(=C(\C#N)C(=O)NCc2ccco2)N(c2ccc(F)cc2)C1=O (stereo not given) | 0.0939 | 1.26 | 16.6 | -0.24 | 0.0565
Cc1c(C(=O)COC(C)(C)C)[nH]c2ccccc12 | -0.255 | -0.405 | 20.0 | -0.92 | -1.29
CCC(=O)Nc1ccccc1C(=O)N1CCOCC1 | -0.0296 | -0.303 | nt | 0.72 | 0.457
O=C(Nc1ccc(S(=O)(=O)N2CCc3ccccc32)cc1)c1ccco1 | -0.135 | -4.87* | 1.3 | 0.48 | -0.398
CCN1/C(=C/C(C)=O)Sc2ccc(OC)cc21 | 0.15 | 0.228 | nt | -0.79 | -0.933
COc1ccc(C2CCCN2C(=O)Nc2ccc(F)cc2)cc1OC (stereo not given) | -0.0897 | 1.71 | nt | -0.18 | 0.569
O=CN1CCN(C(=O)c2ccccc2F)CC1 | -0.52 | -3.2* | -68.6 | -0.74 | -0.806
O=C(NCc1ccc2c(c1)OCO2)C1CCCN1C(=O)Nc1cccc(Cl)c1 (stereo not given) | -0.029 | 1.63 | 42.5 | -0.17 | -0.839
COc1cc(CNCCO)ccc1OCC(=O)Nc1ccc(Br)cc1 | -0.297 | nt | -20.0 | -0.17 | 0.483
CN1CCN(c2ncnc3c2sc2nc(N4CCCC4)c4c(c23)CC(C)(C)OC4)CC1 | -0.271 | nt | nt | 1.65 | 0.523
COc1cccc(CNC(=O)c2ccccc2N)c1 | -0.17 | 0.587 | 81.5* | 0.5 | -0.334
CC(C)OC(=O)CSc1nnc(-c2ccco2)n1N | -0.227 | -3.12* | 1.4 | -0.52 | -0.00872
CC(NC(=O)c1ccc2c(c1)OCO2)C1CCCO1 (stereo not given) | -0.0858 | -0.284 | nt | 2.07 | -0.768
CN1CCc2c(sc3c2c(=O)n(-c2ccccc2)c2nnc(SCc4ccc(Cl)cc4)n32)C1 | 0.487 | 0.156 | -7.9 | 1.16 | -0.232
CC(C)c1ccc2oc(-c3cc(N)ccc3O)nc2c1 | -0.0192 | -3.93* | 18.4 | -1.6 | 0.218
Cc1cccc(Cn2c(SCCN3CCCCC3)nc3c2c(=O)[nH]c(=O)n3C)c1 | -0.0356 | -0.254 | nt | 0.52 | -3.58*
c1cncc(-c2nnc3sc(-c4ccco4)nn23)c1 | -0.235 | 0.565 | nt | 0.69 | -0.0254
COc1ccccc1N1CCN(C(=O)c2sc3nc(-c4ccc(F)cc4)cn3c2C)CC1 | 1.1 | -1.54 | nt | -0.5 | -0.16
COc1cccc(C(C(=O)NCc2ccco2)N(Cc2ccco2)C(=O)Cn2nnc3ccccc32)c1 (stereo not given) | nt | nt | 80.0* | nt | nt
C=CCC(=O)OCC(=O)Nc1ccc(Oc2ccccc2)cc1 | -0.206 | nt | 29.7 | 2.18 | 0.169
Cc1c(C(=O)NCc2ccccc2)oc2ccc(S(=O)(=O)N3CCC4(CC3)OCCO4)cc12 | 1.98 | nt | nt | nt | -1.14
C/C(NCc1cccnc1)=C(\C#N)C(=O)NCc1ccccc1 | 0.636 | 0.748 | nt | 0.05 | 2.15*
CCN1C(=O)c2cccc3c(S(=O)(=O)Nc4ccccc4)ccc1c23 | nt | nt | -65.0 | nt | nt
SMILES | M1 ag | D1 allo mod | Htt clearance | WNV protease inh | M1 antagonist
CC(C)(C)c1ccc(-c2nnc3sc(-c4ccncc4)nn23)cc1 | -0.621 | 2.43 | nt | -0.05 | 8.91*
CCCSc1nc(C)nc2c1c(=O)n(C)c(=O)n2C | nt | nt | 29.0 | nt | nt
CCCCCn1c2nc3ccccc3nc2c2c(=O)n(CC3CCCO3)c(C)nc21 (stereo not given) | -0.838 | 1.12 | nt | -0.8 | 0.638
CC(C)OC(=O)N(C)c1ccc(C(O)(C(F)(F)F)C(F)(F)F)cc1 | nt | nt | 75.7* | nt | nt
CCN(CC)c1ccc(NC(=O)c2ccccc2F)cc1 | 2.07 | -5.03* | nt | 0.73 | -0.0157
COc1cc(OC)cc(-c2cc3nc4c(c(N5CCN(c6ncccn6)CC5)n3n2)CCCC4)c1 | -0.0335 | nt | nt | -0.37 | -0.0171
Cc1nnc2ccc(N3CCC(C(N)=O)(N4CCCCC4)CC3)nn12 | 1.65 | -0.00458 | nt | -0.55 | 0.0687
Cc1cnc(C)c(N2CCC(C(=O)NC(C)c3cccs3)CC2)n1 (stereo not given) | 0.218 | 0.164 | nt | -0.27 | 0.104
Cc1cc(C(=O)CSc2nnc(-c3cccc(F)c3)n2N)c(C)n1Cc1ccc2c(c1)OCO2 | 1.04 | -7.82* | nt | -1.12 | -0.647
CN(Cc1ccccc1)C(=O)C1CCN(Cc2ccc(F)cc2)CC1 | -0.726 | -0.298 | nt | 1.64 | -0.108
Cc1c(NC(=O)Nc2ccc(Cl)cc2)c(=O)n(-c2ccccc2)n1C | 0.763 | -0.897 | nt | 0.02 | -0.0044
CC1CC(C)CN(Cc2nc3c(c(=O)n(C)c(=O)n3C)n2CCN2CCOCC2)C1 (stereo not given) | -0.455 | -0.0422 | nt | 2.38 | 0.851
COc1cc(OC)cc(-c2cc3nc4c(c(N5CCN(c6cnccn6)CC5)n3n2)CCCC4)c1 | 2.45 | -3.35* | nt | -0.77 | -0.304
Cc1c(N=C2NC(=O)C(CC(=O)Nc3ccc(Cl)cc3)S2)c(=O)n(-c2ccccc2)n1C (stereo not given) | -0.208 | 0.0807 | 70.5* | 1.17 | 0.393
Cc1cc(C(=O)Nc2nc3c(s2)CCCC3)no1 | -0.582 | -3.78* | nt | 0.88 | 0.781
O=C(CSc1nc2ccsc2c(=O)n1NC(=O)c1ccccc1)NCc1ccco1 | -0.196 | -0.765 | 70.0* | -1.54 | 0.197
N#Cc1c(NC(=O)CSc2ncn[nH]2)sc2c1CCCCC2 | -0.196 | -4.57* | nt | 0.11 | -0.659
c1ccc(Nc2c3c(nc4ncnn24)CCC3)cc1 | -0.769 | -4.81* | nt | -1.12 | 0.296
CCOC(=O)C1CCN(c2c(NCc3ccc(C(=O)NC(C)CC)cc3)c(=O)c2=O)CC1 (stereo not given) | -0.0339 | -3.21* | -16.4 | 0.35 | 0.324
CCCc1cc(C(=O)Nc2sc3c(c2C#N)CCC3)no1 | -1.65 | -2.02 | 82.4* | -0.6 | -0.286
O=C(NC1CCCCCCC1)c1ccc2c(c1)OCO2 | 0.483 | -3.52* | 39.4 | 1.76 | -0.208
CC(C)CC(=O)Nc1ccc(-c2cn3ccsc3n2)cc1 | 0.749 | -4.48* | 3.4 | -0.88 | -0.315
COc1ccccc1N1CCN(CC(O)COc2c(OC)cccc2OC)CC1 (stereo not given) | 1.07 | -4.63* | -26.5 | -0.52 | 0.00246
CCCNc1nc2c(c(=O)[nH]c(=O)n2C)n1Cc1cccc(Br)c1 | 0.0862 | 0.959 | nt | 2.17 | 1.18
C=CCn1cnc2c(c1=O)c1nc3ccccc3nc1n2/N=C/c1ccccn1 | 8.09* | 2.25 | nt | -0.42 | -4.12*
SMILES | M1 ag | D1 allo mod | Htt clearance | WNV protease inh | M1 antagonist
O=C(CSc1nnc(Cc2ccccc2)n1C1CCCCC1)N1CCOCC1 | 0.852 | 1.54 | 27.8 | -0.69 | 1.12*
O=C(c1ccccc1)c1ccc(N2CCNCC2)cc1 | -1.52 | nt | -44.2 | 1.57 | 0.151
Cc1ccccc1NC(=O)Nc1ccccc1C(=O)NCc1ccccc1 | nt | nt | 27.5 | nt | nt
CCNc1nc(Oc2ccc(=O)n(C)n2)nc(N2CCOCC2)n1 | -1.05 | 0.352 | -30.6 | -0.17 | 0.166
COc1cc(OC)cc(C(=O)NCc2cccnc2)c1 | -0.579 | 0.212 | 75.2* | 2.19 | 0.106
Cc1cccc(C)c1NC(=O)CSc1nnc([C@H](C)NC(=O)OC(C)(C)C)o1 | 0.642 | 0.514 | -10.9 | -0.05 | -0.028
